Reference: PubChem BioAssay (NCATS)
Results filed as inconclusive are left out. Active and inactive are the calls of the source. The call rests on the fitted dose curve; in most records, active means well fitted cell-killing curve with a large enough effect; inconclusive means small, poorly fitted or top-dose-only effect, or effect the other way; inactive means flat fitted curve, though single readings scatter.
On the % scale 0 is the no-effect control and ±100 the full control effect; potency means the concentration at half of the fitted maximal effect.

What follows are compounds tested on C33A (assay: Primary qHTS to identify gynecologic anti-cancer compounds using libraries of approved drugs and bioactive compounds (AID 1345084; further: nearly all actives have a fitted effect of over 55% in size)). Details: Gynecologic cancer cell panel viability, ATPlite luminescence, 48 h; series mostly up to 57.5 µM; activity change, negative = cytotoxicity: at the top concentration.
Procedure, shortened: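 Five-point cytotoxicity, 48 h drug exposure at 37 C, 5% CO2, on cells seeded 16 h beforehand. ATP content read by ATPlite luminescence.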
For `N#CC1(c2cccc(C(=O)Nc3cc(Oc4ccc5nc(NC(=O)C6CC6)sc5n4)ccc3F)c2Cl)CC1`, the “activity change, negative = cytotoxicity” value was -9.36% (inactive). With `O=C1NC(=O)C(c2cnc3ccccn23)=C1c1cn2c3c(cccc13)CN(C(=O)N1CCOCC1)CC2` the “activity change, negative = cytotoxicity” value was -19.2% (inactive). For `O=C(O)CCNc1cc(N2CCc3ccccc3CC2)nc(-c2ccccn2)n1`, the Potency was “inactive”. With `COc1cc2ncnc(Nc3cc(Br)c(O)c(Br)c3)c2cc1OC` the “activity change, negative = cytotoxicity” value was -16% (inactive). For `CN(C)c1ccc(-c2nc3ncc(Cl)c(N4CCN(CC(=O)Nc5nccs5)CC4)c3[nH]2)cc1`, the “activity change, negative = cytotoxicity” value was -5.79% [at 25.3 µM] (inactive). `COc1ccnc(CS(=O)c2nc3ccc(OC(F)F)cc3[nH]2)c1OC` (configuration not stated) was tested, and the “activity change, negative = cytotoxicity” value was 4.6% (inactive). `Nc1[nH]nc2nnc(-c3c(-c4ccccc4)nn4ccccc34)cc12` was tested, and the “activity change, negative = cytotoxicity” value was 8.5% (inactive). For `CNC(=O)c1ccc2c(C(=Nc3cccc(CN(C)C)c3)c3ccccc3)c(O)[nH]c2c1`, the “activity change, negative = cytotoxicity” value was -10.5% (inactive). With `NC1(C(=O)N[C@@H](CCO)c2ccc(Cl)cc2)CCN(c2ncnc3[nH]ccc23)CC1` the Potency was 2.51 µM (active). For `O=C(CC12CC3CC(CC(C3)C1)C2)Nc1cccc2nc(NCCNCCO)ccc12`, the “activity change, negative = cytotoxicity” value was 10% (inactive). With `Cc1cnc(CNC(=O)c2c(=O)c3ccc(N4CCCN(C)CC4)nc3n3c2sc2ccccc23)cn1` the activity change, negative = cytotoxicity was -22% [at 11.6 µM] (inactive). In the case of `CCN1CCC(n2cc(CNc3cc(Cl)c4ncc(C#N)c(Nc5ccc(F)c(Cl)c5)c4c3)nn2)CC1`, the “activity change, negative = cytotoxicity” value is reported as -4.03% (inactive).
